From PubChem BioAssay
The source made the active and inactive calls. Unless noted, the rule behind the calls is not given here.

How the values were obtained:
[1] = compounds binding Alexa647 anti-His antibody – biochemical, small-molecule microarray, 635 nm fluorescence, artefact control for SMM control protein annotation, primary screen (AID 1128); details: higher = more signal;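 note: score merges feature fluorescence with signal-to-noise for each printed compound spot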
[2] = test system: Human papillomavirus type 1a E7 protein (residues 1-88); experiment: HPV1a E7 small-molecule binders, primary screen, biochemical, small-molecule microarray, residues 1-88, 635 nm (AID 1129); details: small-molecule microarray binding, fluorescence 635 nm; higher = more signal
[3] = biological target: Focal adhesion kinase 1 (Homo sapiens) (UniProt Q05397); experiment: PTK2 protein binding on printed compound slides – biochemical, small-molecule microarray, 635/667 nm fluorescence, BSA, DTT, primary screen (AID 1130); details: 635 nm fluorescence, higher = more signal;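 note: composite of spot emission at 667 nm and signal to noise over triplicate slides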
Focal adhesion kinase 1 (Homo sapiens), sequence (Q05397 whole entry, looked up): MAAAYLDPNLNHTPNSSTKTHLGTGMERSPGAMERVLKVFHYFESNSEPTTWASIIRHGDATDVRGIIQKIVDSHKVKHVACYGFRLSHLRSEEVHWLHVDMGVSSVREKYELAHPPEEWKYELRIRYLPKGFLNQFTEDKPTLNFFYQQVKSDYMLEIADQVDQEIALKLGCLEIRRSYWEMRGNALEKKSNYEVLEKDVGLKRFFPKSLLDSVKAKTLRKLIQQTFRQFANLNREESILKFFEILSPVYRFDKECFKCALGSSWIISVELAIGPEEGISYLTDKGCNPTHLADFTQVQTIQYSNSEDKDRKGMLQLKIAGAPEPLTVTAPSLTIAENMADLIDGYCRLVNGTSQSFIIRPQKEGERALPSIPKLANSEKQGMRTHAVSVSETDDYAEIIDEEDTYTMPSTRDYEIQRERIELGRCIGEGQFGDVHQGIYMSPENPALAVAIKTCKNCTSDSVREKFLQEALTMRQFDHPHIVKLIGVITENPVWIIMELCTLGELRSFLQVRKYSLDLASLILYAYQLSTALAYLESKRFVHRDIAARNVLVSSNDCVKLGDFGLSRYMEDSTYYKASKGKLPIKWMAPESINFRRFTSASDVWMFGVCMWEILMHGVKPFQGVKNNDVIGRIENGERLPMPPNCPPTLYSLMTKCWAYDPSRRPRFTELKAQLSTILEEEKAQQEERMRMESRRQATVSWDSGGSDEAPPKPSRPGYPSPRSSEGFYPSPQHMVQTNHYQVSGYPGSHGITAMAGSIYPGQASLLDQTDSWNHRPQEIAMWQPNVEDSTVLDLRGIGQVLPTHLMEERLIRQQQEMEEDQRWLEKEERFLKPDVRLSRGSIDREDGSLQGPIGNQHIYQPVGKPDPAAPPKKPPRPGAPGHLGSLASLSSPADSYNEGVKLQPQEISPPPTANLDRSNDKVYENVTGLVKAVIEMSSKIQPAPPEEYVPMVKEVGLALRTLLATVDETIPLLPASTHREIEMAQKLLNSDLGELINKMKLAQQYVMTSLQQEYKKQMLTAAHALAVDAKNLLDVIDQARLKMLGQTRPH

[4] = test system: Fibrinogen (Alexa647-labelled); experiment: Alexa647-fibrinogen binding to printed small molecules – biochemical, small-molecule microarray, 635/667 nm fluorescence, artefact control for SMM control-protein annotation, profiling panel (AID 1131); details: fibrinogen-A647 binding fluorescence, higher = more signal;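 note: z-score merges 667 nm fluorescence with per-spot signal-to-noise over triplicate slides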
[5] = biological target: Follistatin (Homo sapiens) (UniProt P19883); experiment: FST protein binding to printed compounds – biochemical, small-molecule microarray, 635/667 nm fluorescence, primary screen (AID 1132); details: 635 nm fluorescence, higher = more signal
Follistatin (Homo sapiens), sequence (P19883 whole entry, looked up): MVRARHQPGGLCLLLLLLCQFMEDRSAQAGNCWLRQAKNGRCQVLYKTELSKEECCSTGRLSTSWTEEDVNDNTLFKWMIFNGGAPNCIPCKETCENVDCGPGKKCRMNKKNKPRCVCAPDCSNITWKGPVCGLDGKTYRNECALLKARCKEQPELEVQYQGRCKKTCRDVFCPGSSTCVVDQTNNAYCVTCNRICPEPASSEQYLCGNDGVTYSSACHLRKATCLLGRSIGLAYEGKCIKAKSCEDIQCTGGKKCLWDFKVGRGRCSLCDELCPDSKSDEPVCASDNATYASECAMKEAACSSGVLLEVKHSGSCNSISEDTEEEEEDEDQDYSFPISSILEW

[6] = biological target: Fibroblast growth factor 2 (Homo sapiens) (UniProt P09038); experiment: basic fibroblast growth factor binding to printed compounds – biochemical, small-molecule microarray, 635/667 nm fluorescence, primary screen (AID 1133); details: FGF2, fluorescence 635/667, higher = more signal
Fibroblast growth factor 2 (Homo sapiens), sequence (P09038 whole entry, looked up): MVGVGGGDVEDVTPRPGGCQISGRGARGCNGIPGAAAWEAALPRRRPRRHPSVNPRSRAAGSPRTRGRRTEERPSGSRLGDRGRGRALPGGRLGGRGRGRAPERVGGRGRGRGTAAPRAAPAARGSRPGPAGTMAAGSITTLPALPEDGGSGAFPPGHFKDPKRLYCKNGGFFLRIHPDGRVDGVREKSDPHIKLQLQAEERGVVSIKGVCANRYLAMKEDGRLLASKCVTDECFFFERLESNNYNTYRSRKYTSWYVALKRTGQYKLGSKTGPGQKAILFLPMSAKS

[7] = JC-1 mitochondrial potential readout, lung cancer cells – cell-based, A549, JC-1 fluorescence, basal, 24 h, 100 nL, profiling panel (AID 1138); details: higher = more signal;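 note: A549 lung adenocarcinoma cells under basal conditions with no added stimulus; test concentration not given here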
Lefty1 = Lefty1 protein binding to printed compounds – biochemical, small-molecule microarray, 635/667 nm fluorescence, primary screen (AID 1139); details: fluorescence 635/667, higher = more signal
[8] = test system: wheat germ agglutinin (Triticum aestivum), Alexa647-labelled; experiment: Alexa647-WGA lectin binding to printed small molecules – biochemical, small-molecule microarray, 635/667 nm fluorescence, artefact control for SMM control-protein annotation, profiling panel (AID 1140); details: WGA-A647 binding, 635 nm fluorescence, higher = more signal;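 note: score merges 667 nm feature emission with signal to noise over triplicate slides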
[9] = biological target: Luciferin 4-monooxygenase (Photinus pyralis) (UniProt P08659); experiment: inhibition of purified Photinus pyralis luciferase – biochemical, luminescence, purified enzyme, 2006 set, primary screen (AID 1141); details: purified firefly luciferase, SteadyGlo luminescence, 30 min; higher = more signal, called active from +8 up or from −8 down;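 note: cell-free assay with purified firefly luciferase at 100 ng per well in PBS; test concentration not given here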
Luciferin 4-monooxygenase (Photinus pyralis), sequence (P08659 whole entry, looked up): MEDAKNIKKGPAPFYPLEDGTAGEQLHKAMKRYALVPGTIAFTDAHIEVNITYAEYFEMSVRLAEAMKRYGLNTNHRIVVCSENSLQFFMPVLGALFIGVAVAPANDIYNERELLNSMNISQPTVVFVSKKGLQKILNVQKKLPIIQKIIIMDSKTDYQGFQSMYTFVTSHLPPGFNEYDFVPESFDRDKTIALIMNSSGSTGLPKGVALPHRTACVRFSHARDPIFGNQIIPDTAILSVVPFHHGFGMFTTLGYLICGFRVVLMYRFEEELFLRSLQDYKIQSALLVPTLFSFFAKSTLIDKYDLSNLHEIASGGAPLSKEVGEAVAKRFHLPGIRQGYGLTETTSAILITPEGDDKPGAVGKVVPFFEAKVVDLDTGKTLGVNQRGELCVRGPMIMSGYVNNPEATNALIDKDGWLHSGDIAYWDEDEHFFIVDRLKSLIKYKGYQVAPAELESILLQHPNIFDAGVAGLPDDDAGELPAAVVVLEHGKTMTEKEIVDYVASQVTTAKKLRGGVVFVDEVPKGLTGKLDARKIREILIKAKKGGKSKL

[10] = test system: Wnt5a (protein binding on small-molecule microarray); experiment: small molecules binding Wnt5a protein – biophysical, small-molecule microarray, 635/667 nm fluorescence, primary screen (AID 1142); details: 635 nm fluorescence, higher = more signal;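 note: fluorescence read at 667 nm with signal to noise per printed feature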
[11] = ATP-based viability of Huh7 replicon cells – cell-based, CellTiter-Glo luminescence, basal, 48 h, cytotoxicity control for HCV replication inhibitor project, primary screen (AID 1143); details: higher = more signal, called active from +8 up or from −8 down;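 note: Huh7 hepatoma cells carrying a hepatitis C replication reporter with no stimulus; test concentration not given here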
[12] = Pseudomonas biofilm growth suppression – PAO1 strain, BacTiter-Glo luminescence, LB-PBS, primary screen (AID 1144); details: P. aeruginosa PAO1 biofilm, 12 h, higher = more signal
[13] = basal CRE-LacZ reporter activity in PC12 – cell-based, unstimulated, primary screen (AID 1145); details: no forskolin, luminescence, 4.5 h, higher = more signal, called active from +8 up or from −8 down
[14] = forskolin-driven CRE-LacZ activity in PC12 – cell-based, CRE-LacZ reporter, forskolin-stimulated, primary screen (AID 1146); details: luminescence, 4.5 h, higher = more signal, called active from +8 up or from −8 down;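 note: PC12 cells with 6xCRE LacZ reporter stimulated by forskolin 10 µM; beta-galactosidase reporter signal reflecting CREB driven transcription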
[15] = biological target: Streptavidin (Streptomyces avidinii) (UniProt P22629); experiment: compounds binding control protein streptavidin – biophysical, small-molecule microarray, 635/667 nm fluorescence, artefact control for SMM compound annotation, primary screen (AID 1147); details: higher = more signal;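 note: signal reflects streptavidin binding to arrayed compounds as a control protein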
Streptavidin (Streptomyces avidinii), sequence (P22629 whole entry, looked up): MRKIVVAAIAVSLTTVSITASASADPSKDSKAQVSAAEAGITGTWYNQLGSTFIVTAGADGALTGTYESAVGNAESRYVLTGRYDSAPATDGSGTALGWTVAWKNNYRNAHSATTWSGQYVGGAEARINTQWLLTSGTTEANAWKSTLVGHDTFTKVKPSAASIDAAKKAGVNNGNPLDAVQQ

[16] = probe aInhba binding on compound microarray – biochemical, small-molecule microarray, 635/667 nm fluorescence, primary screen (AID 1148); details: higher = more signal;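 note: score merges 667nm spot fluorescence with signal-to-noise for antibody binding to printed compounds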
Torsin-1A (Homo sapiens) [17] = biological target: Torsin-1A (Homo sapiens) (UniProt O14656); experiment: TOR1A wild-type binding on microarray – cell lysate, small-molecule microarray, lysate, 635/667 nm, primary screen (AID 1149); details: COS7 hTOR1A-WT lysate, 635 nm fluorescence, higher = more signal
Torsin-1A (Homo sapiens), sequence (O14656 whole entry, looked up): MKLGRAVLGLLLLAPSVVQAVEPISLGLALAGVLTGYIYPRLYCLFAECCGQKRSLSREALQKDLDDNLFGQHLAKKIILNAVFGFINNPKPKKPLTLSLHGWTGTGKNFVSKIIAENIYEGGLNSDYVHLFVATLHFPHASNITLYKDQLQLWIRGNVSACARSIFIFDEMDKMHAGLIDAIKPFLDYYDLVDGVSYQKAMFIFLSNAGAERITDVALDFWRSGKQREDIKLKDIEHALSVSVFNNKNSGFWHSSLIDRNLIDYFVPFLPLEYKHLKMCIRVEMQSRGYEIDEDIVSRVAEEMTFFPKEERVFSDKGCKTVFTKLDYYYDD

Torsin-1A (Homo sapiens) [18] = biological target: Torsin-1A (Homo sapiens) (UniProt O14656); experiment: torsin A mutant lysate binding on microarrays – cell lysate, small-molecule microarray, COS7 lysate, 635/667 nm fluorescence, primary screen (AID 1150); details: COS7 hTOR1A mutant lysate, 635 nm fluorescence, higher = more signal;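 note: score pools 667 nm emission and signal to noise measuring lysate protein binding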
[19] = test system: Sonic hedgehog protein (Shh); experiment: Sonic hedgehog microarray binding compounds – biochemical, small-molecule microarray, 635/667 nm fluorescence, primary screen (AID 1151); details: 635 nm fluorescence, higher = more signal;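 note: Shh protein binding to compounds spotted on small-molecule microarray slides; score combines spot fluorescence intensity with signal-to-noise across triplicate slides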

SMILES	composite z-score [1]	composite z-score [2]	composite z-score [3]	composite z-score [4]	composite z-score [5]	composite z-score [6]	z-score [7]	composite z-score (Lefty1)	composite z-score [8]	z-score [9]	composite z-score [10]	z-score [11]	z-score [12]	z-score [13]	z-score [14]	composite z-score [15]	composite z-score [16]	composite z-score (Torsin-1A (Homo sapiens) [17])	composite z-score (Torsin-1A (Homo sapiens) [18])	composite z-score [19]
C=CCOC(=O)[C@@H]1[C@H]2C(=O)O[C@H](c3ccccc3)[C@H](c3ccccc3)N2[C@H](c2ccc(OCCOC(=O)[C@@H]3C[C@@H]4C(=O)N5CCC[C@H]5C(=O)N4[C@@H]3c3cccc(OCCO)c3)cc2)[C@@]12C(=O)Nc1ccc(I)cc12	1.16	1.07	0.468	0.4	1.43	1.92	-1.17	1.42	0.504	1.13 (inactive)	0.667	-1.77 (inactive)	-0.49 (inactive)	-1.2 (inactive)	-0.725 (inactive)	0.161	-0.0221	0.85	0.623	2.01
CC(C)=CCCC(C)=CC(O)C1C=CC2C(=O)N(c3ccccc3)C(=O)C2N1Nc1ccc([N+](=O)[O-])cc1 (stereo not given)	0.987	1.22	0.954	1.02	1.03	-0.151	-0.78	0.253	0.969	0.453 (inactive)	0.0504	-1.72 (inactive)	-0.322 (inactive)	0.323 (inactive)	-0.0578 (inactive)	2.06	0.077	0.383	1.12	0.821
C=CCOC(=O)[C@@H]1[C@H]2C(=O)O[C@H](c3ccccc3)[C@H](c3ccccc3)N2[C@H](c2ccc(OCCOC(=O)[C@@H]3C[C@@H]4C(=O)N[C@@H](CCCCNC(C)=O)C(=O)N4[C@@H]3c3ccc(O)cc3)cc2)[C@@]12C(=O)Nc1ccc(I)cc12	1.73	1.21	0.478	0.207	1.41	1.62	-1.37	1.37	0.412	-0.576 (inactive)	0.681	-0.0705 (inactive)	-0.128 (inactive)	-0.805 (inactive)	-1.32 (inactive)	-0.0068	0.591	0.928	0.27	1.81
C=CCC(OC(C)=O)[C@@H]1[C@@H](N(Cc2cccc3ccccc23)C(=O)c2ccc(C)cc2)c2cc(OCCCO)ccc2N1C(=O)c1ccc2ccccc2c1 (stereo not given in full)	-0.204	0.133	0.0096	0.189	0.672	0.123	1.15	0.102	-0.193	-0.195 (inactive)	0.0228	-0.487 (inactive)	-0.412 (inactive)	1.22 (inactive)	0.197 (inactive)	0.128	0.0797	0.196	0.792	0.788
COc1ccc(C#Cc2ccc3c(c2)[C@]2(C(=O)N3)[C@H](c3ccc(OCCO)cc3)N3[C@H](c4ccccc4)[C@H](c4ccccc4)OC(=O)[C@H]3[C@@H]2C(=O)N2CCN(c3ncccn3)CC2)cc1	0.197	0.816	0.0451	0.771	1.01	0.0495	-1.38	0.305	0.776	0.713 (inactive)	0.0992	-3.47 (inactive)	-0.385 (inactive)	0.0653 (inactive)	-0.239 (inactive)	0.819	-0.0521	0.433	0.374	0.666
C/C=C/[C@@H](CCn1cc([C@H](O)c2ccccc2)nn1)[Si](C)(C)c1ccc(OC)cc1	0.0974	-0.253	0.0213	-0.267	-0.673	-0.62	0.947	-0.337	0.418	0.273 (inactive)	0.303	-3.67 (inactive)	0.214 (inactive)	3.3 (inactive)	0.128 (inactive)	-0.514	-0.253	0.154	-0.575	-0.0723
C=CCC(OC(C)=O)[C@@H]1[C@@H](N(Cc2cccc3ccccc23)C(=O)Cc2ccc(F)cc2)c2cc(OCCCO)ccc2N1C(=O)Cc1ccc(OC)cc1 (stereo not given in full)	-0.241	-0.0072	-0.142	0.766	0.532	-0.109	-0.189	0.391	0.672	0.678 (inactive)	-0.0124	-0.627 (inactive)	-0.945 (inactive)	-0.579 (inactive)	-0.374 (inactive)	0.227	-0.102	-0.149	-0.137	0.309
COc1ccc(C#Cc2ccc3c(c2)[C@]2(C(=O)N3)[C@H](C(N)=O)[C@H]3C(=O)O[C@H](c4ccccc4)[C@H](c4ccccc4)N3[C@@H]2c2ccc(O)cc2)cc1	1.69	1.22	1.6	0.844	0.658	0.717	-1.4	0.339	0.317	0.734 (inactive)	0.138	-4.69 (inactive)	-0.755 (inactive)	-0.465 (inactive)	-0.332 (inactive)	0.214	-0.128	0.369	1.03	0.794
COc1ccccc1CN1C(=O)c2ccccc2[C@@]2(Cc3ccccc3N(C3CC3)C2=O)[C@@H]1c1ccc(CO)cc1	0.131	-1.12	-0.175	-0.248	0.253	-1.17	0.111	-0.154	-0.0487	-0.379 (inactive)	-0.507	-0.0976 (inactive)	1.13 (inactive)	0.622 (inactive)	-0.148 (inactive)	-0.189	-0.125	-1.68	-0.821	-0.27
[N-]=[N+]=NCc1ccccc1C[C@]1(C(=O)NCCN2CCOCC2)COC(c2ccc(OCCCO)cc2)=N1	0.293	1.24	0.815	1.02	0.953	0.152	1.88	0.346	0.783	-0.851 (inactive)	0.315	-2.41 (inactive)	-0.0639 (inactive)	2.64 (inactive)	-0.664 (inactive)	0.837	0.161	0.969	0.645	-0.204
